# Data from PubChem BioAssay (EPA / NIEHS).
# Calls of active or inactive are those of the source. Rule for the calls: active = hit-call score of the fitted dose curve at least 0.9, where 1 is the maximum; inactive = score below 0.9.
# Read-out: Interferon-gamma inducible Protein 10 (IP10), CXCL10 (gene 3627)
# Assay: BSK_KF3CT_IP10: BioMAP Diversity Plus: KF3CT Assay for Interferon-gamma inducible Protein 10 (IP10) Biomarker Activity (AID 2283068)
# Details: primary human keratinocytes with fibroblasts; actives raise or lower the signal
# In short: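 In a primary skin co-culture of keratinocytes and fibroblasts, IP-10 is quantified by ELISA at 24 h after dosing. SRB staining of parallel wells monitors overt toxicity. Curves are fitted both directions against DMSO.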
Structure (SMILES),outcome,AC50
O=c1n(CC2CO2)c(=O)n(CC2CO2)c(=O)n1CC1CO1 (configuration not stated),inactive,
CCOC(=O)COc1ccc2c(c1)CC(NCC(O)c1cccc(Cl)c1)CC2 (configuration not stated),inactive,
O=C1CCC(N2C(=O)c3ccccc3C2=O)C(=O)N1 (configuration not stated),inactive,
Cn1cnc([N+](=O)[O-])c1Sc1ncnc2nc[nH]c12,inactive,
CCOCCOCCOCCO,inactive,
CCOC(=O)CC(CC(=O)OCC)(OC(C)=O)C(=O)OCC,inactive,
CCCN(C1CCN(C(=O)C2CCNCC2)CC1)[C@@H]1CCc2ccc(OC)cc2C1,inactive,
CC(C)CC(C)(O)C#CC(C)(O)CC(C)C (configuration not stated),inactive,
O=C(O)c1cc(N=Nc2ccc(S(=O)(=O)Nc3ccccn3)cc2)ccc1O,inactive,
CNCc1ccc(NC(=O)c2c[nH]c3c2C(=O)CCC3)cc1,inactive,
Cc1ccc(S(=O)(=O)O)cc1C,inactive,
C1N2CN3CN1CN(C2)C3,inactive,
Cn1c(=O)c2c(ncn2C)n(C)c1=O,inactive,
Cc1[nH]cnc1C[C@H]1CCc2c(C)c3ccccc3n2C1=O,inactive,
CCNc1ccccc1,inactive,
On1ccccc1=S,,10.3 µM (active)
CCCC(=O)OCC,inactive,
Nc1cccc(N)c1,inactive,
CC1=CC(=O)CC(C)(C)C1,inactive,
Cc1ccc(O)cc1,inactive,
CCn1nc(Cc2ccccc2)cc1C1CCN(C[C@H]2C[C@H](N(C)[C@@H](C(=O)O)C(C)C)C[C@@H]2c2cccc(F)c2)CC1,inactive,
CC(C)CCO,inactive,
Cc1ccc(N)cc1O,inactive,
CN(C)c1ccc(N=NS(=O)(=O)O)cc1,inactive,
COc1ccc2sc(C(=O)Nc3nnn[nH]3)c(OC(C)C)c2c1,,25.4 µM (active)
O=C(O)CC(O)C(=O)O (configuration not stated),inactive,
CCCCCCCCCCCCCCCO,inactive,
COC(=O)c1c(Cl)c(Cl)c(C(=O)OC)c(Cl)c1Cl,inactive,
Nc1ccc(Nc2ccccc2)cc1,inactive,

# Read-out: not listed separately
# Assay: BSK_KF3CT_SRB: Viability Assessment in the BioMAP Diversity Plus: KF3CT Assay (AID 2283069);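 note: total protein by sulforhodamine B staining as a cytotoxicity measure; read 24 h after compound addition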
# Details: primary human keratinocytes with fibroblasts
# In short: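 Cytotoxicity was gauged by SRB staining (0.1% SRB, 10% TCA fixation, 560 nm) of parallel cultures at 24 h. The cells were primary human skin keratinocytes co-cultured with fibroblasts, and activity was fitted in both directions against DMSO.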
Structure (SMILES),outcome,AC50
O=c1n(CC2CO2)c(=O)n(CC2CO2)c(=O)n1CC1CO1 (configuration not stated),inactive,
CCOC(=O)COc1ccc2c(c1)CC(NCC(O)c1cccc(Cl)c1)CC2 (configuration not stated),inactive,
O=C1CCC(N2C(=O)c3ccccc3C2=O)C(=O)N1 (configuration not stated),inactive,
Cn1cnc([N+](=O)[O-])c1Sc1ncnc2nc[nH]c12,inactive,
CCOCCOCCOCCO,inactive,
CCOC(=O)CC(CC(=O)OCC)(OC(C)=O)C(=O)OCC,inactive,
CCCN(C1CCN(C(=O)C2CCNCC2)CC1)[C@@H]1CCc2ccc(OC)cc2C1,inactive,
CC(C)CC(C)(O)C#CC(C)(O)CC(C)C (configuration not stated),inactive,
O=C(O)c1cc(N=Nc2ccc(S(=O)(=O)Nc3ccccn3)cc2)ccc1O,inactive,
CNCc1ccc(NC(=O)c2c[nH]c3c2C(=O)CCC3)cc1,inactive,
Cc1ccc(S(=O)(=O)O)cc1C,inactive,
C1N2CN3CN1CN(C2)C3,inactive,
Cn1c(=O)c2c(ncn2C)n(C)c1=O,inactive,
Cc1[nH]cnc1C[C@H]1CCc2c(C)c3ccccc3n2C1=O,inactive,
CCNc1ccccc1,inactive,
On1ccccc1=S,,6.33 µM (active)
CCCC(=O)OCC,inactive,
Nc1cccc(N)c1,inactive,
CC1=CC(=O)CC(C)(C)C1,inactive,
Cc1ccc(O)cc1,inactive,
CCn1nc(Cc2ccccc2)cc1C1CCN(C[C@H]2C[C@H](N(C)[C@@H](C(=O)O)C(C)C)C[C@@H]2c2cccc(F)c2)CC1,inactive,
CC(C)CCO,inactive,
Cc1ccc(N)cc1O,inactive,
CN(C)c1ccc(N=NS(=O)(=O)O)cc1,inactive,
COc1ccc2sc(C(=O)Nc3nnn[nH]3)c(OC(C)C)c2c1,,26.1 µM (active)
O=C(O)CC(O)C(=O)O (configuration not stated),inactive,
CCCCCCCCCCCCCCCO,inactive,
COC(=O)c1c(Cl)c(Cl)c(C(=O)OC)c(Cl)c1Cl,inactive,
Nc1ccc(Nc2ccccc2)cc1,inactive,

# Read-out: Interleukin-1 alpha (IL1a), IL1A (gene 3552)
# Assay: BSK_KF3CT_IL1a: BioMAP Diversity Plus: KF3CT Assay for Interleukin-1 alpha (IL1a) Biomarker Activity (AID 2283070)
# Details: primary human keratinocytes with fibroblasts; actives raise or lower the signal
# In short: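 IL-1a was detected by ELISA 24 h after chemical treatment of a co-culture of human skin keratinocytes and foreskin fibroblasts. Gain or loss of signal was fitted against the DMSO baseline.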
Structure (SMILES),outcome,AC50
O=c1n(CC2CO2)c(=O)n(CC2CO2)c(=O)n1CC1CO1 (configuration not stated),inactive,
CCOC(=O)COc1ccc2c(c1)CC(NCC(O)c1cccc(Cl)c1)CC2 (configuration not stated),inactive,
O=C1CCC(N2C(=O)c3ccccc3C2=O)C(=O)N1 (configuration not stated),inactive,
Cn1cnc([N+](=O)[O-])c1Sc1ncnc2nc[nH]c12,inactive,
CCOCCOCCOCCO,inactive,
CCOC(=O)CC(CC(=O)OCC)(OC(C)=O)C(=O)OCC,inactive,
CCCN(C1CCN(C(=O)C2CCNCC2)CC1)[C@@H]1CCc2ccc(OC)cc2C1,inactive,
CC(C)CC(C)(O)C#CC(C)(O)CC(C)C (configuration not stated),inactive,
O=C(O)c1cc(N=Nc2ccc(S(=O)(=O)Nc3ccccn3)cc2)ccc1O,inactive,
CNCc1ccc(NC(=O)c2c[nH]c3c2C(=O)CCC3)cc1,inactive,
Cc1ccc(S(=O)(=O)O)cc1C,inactive,
C1N2CN3CN1CN(C2)C3,inactive,
Cn1c(=O)c2c(ncn2C)n(C)c1=O,inactive,
Cc1[nH]cnc1C[C@H]1CCc2c(C)c3ccccc3n2C1=O,inactive,
CCNc1ccccc1,inactive,
On1ccccc1=S,,10.2 µM (active)
CCCC(=O)OCC,inactive,
Nc1cccc(N)c1,inactive,
CC1=CC(=O)CC(C)(C)C1,inactive,
Cc1ccc(O)cc1,inactive,
CCn1nc(Cc2ccccc2)cc1C1CCN(C[C@H]2C[C@H](N(C)[C@@H](C(=O)O)C(C)C)C[C@@H]2c2cccc(F)c2)CC1,inactive,
CC(C)CCO,inactive,
Cc1ccc(N)cc1O,inactive,
CN(C)c1ccc(N=NS(=O)(=O)O)cc1,inactive,
COc1ccc2sc(C(=O)Nc3nnn[nH]3)c(OC(C)C)c2c1,,19.9 µM (active)
O=C(O)CC(O)C(=O)O (configuration not stated),inactive,
CCCCCCCCCCCCCCCO,inactive,
COC(=O)c1c(Cl)c(Cl)c(C(=O)OC)c(Cl)c1Cl,inactive,
Nc1ccc(Nc2ccccc2)cc1,inactive,
